{"source": "PubChem BioAssay AID827", "about": "(SRMLSC, 2007)", "note": "The whole screen tested about 140,000 compounds, of which about 1,700 (1.2%) were called active. The entries come from a sample that favours actives as a whole. Values without a mark were called inactive.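 The calls were made as follows: active = viability at or below a set limit, 4 SD under the median of all tested compounds (cut at about 3.7% in these data); inactive = the rest.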"}
{"assay": "viability loss in PTEN-deleted colon tumor cells – cell-based, HCT116, CellTiter-Glo, primary screen (AID 827);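 also: PTEN knockout HCT116 line with beta catenin targeted HCT116 as companion control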", "conditions": "HCT116 PTEN-null viability, 60 h, at 10 µM, stronger effect = lower value"}
{"smiles": "O=C(Nc1ccccc1F)c1ccccc1-c1ccccc1", "viability": "87%"}
{"smiles": "CCOc1ccc(C(=O)NC(=S)Nc2ccc(NC(=O)C(C)C)cc2)cc1[N+](=O)[O-]", "viability": "87.9%"}
{"smiles": "O=C(CSc1nc2ccc([N+](=O)[O-])cc2[nH]1)c1ccc(Cl)cc1", "viability": "103%"}
{"smiles": "O=C(Nc1ccccc1)c1cc2ccccc2[nH]1", "viability": "66.4%"}
{"smiles": "S=c1[nH]nc(-c2cccnc2)n1/N=C/C(Cl)=C\\c1ccccc1", "viability": "8.01%"}
{"smiles": "CSc1nc(-c2ccccc2)nc(C(Cl)Cl)n1", "viability": "2.06% (active)"}
{"smiles": "CC(CNc1ccc([N+](=O)[O-])c2cccnc12)Nc1c([N+](=O)[O-])cc(C(F)(F)F)cc1[N+](=O)[O-]", "note": "(configuration not stated)", "viability": "62.8%"}
{"smiles": "COC(=O)CN1C(=O)C(O)=C(C(C)=O)C1c1ccc([N+](=O)[O-])cc1", "note": "(configuration not stated)", "viability": "96.7%"}
{"smiles": "O=C(CN1C(=O)NC2(CCCCCC2)C1=O)NCc1cccs1", "viability": "102%"}
{"smiles": "CCN(CC)c1ccc(S(=O)(=O)N2CCOCC2)cc1NC(=O)CSc1cccc[n+]1[O-]", "viability": "93.9%"}
{"smiles": "O=C(COc1ccc(/C=N/NC(=O)c2ccc(O)cc2)cc1)Nc1ccc([N+](=O)[O-])cc1", "viability": "60.2%"}
{"smiles": "C=CCNC(=O)COC(=O)c1ccccc1C(=O)N(C)C1CCCCC1", "viability": "92.8%"}
{"smiles": "O=C1/C(=C\\c2ccccc2Cl)SC(=S)N1CCC(=O)N1CCCc2ccccc21", "viability": "2.6% (active)"}
{"smiles": "COC(=O)Cc1ccc(NC(=S)NCc2ccc(Cl)cc2)cc1", "viability": "83.4%"}
{"smiles": "COc1ccc(C(=O)O/N=C(\\N)Cc2ccc(Cl)cc2Cl)cc1OC", "viability": "69.4%"}
{"smiles": "COc1ccccc1/C=N\\Nc1cc(C)nc(-n2nc(C)cc2C)n1", "viability": "2.6% (active)"}
{"smiles": "Cc1ccc(C)c2[nH]c(=O)c(CCNC(=O)c3cccs3)cc12", "viability": "85.5%"}
{"smiles": "Cc1cccc(NC(=O)CSc2nc3[nH]ncc3c(=O)[nH]2)c1", "viability": "90.2%"}
{"smiles": "C/C(=N/NS(=O)(=O)c1ccccc1)c1ccc(NC(=O)C(F)(F)F)cc1", "viability": "96.4%"}
{"smiles": "O=[N+]([O-])c1c(NCCO)cc(Sc2nc3ccccc3s2)c2nonc12", "viability": "1.48% (active)"}
{"smiles": "O=C(/C=C/c1ccccc1[N+](=O)[O-])NCC1CCCO1", "note": "(configuration not stated)", "viability": "102%"}
{"smiles": "Cc1cccc(C)c1Nc1nnc(SCC(=O)Nc2sccc2C#N)s1", "viability": "92.1%"}
{"smiles": "COc1ccc(C/C(C)=N/NC(=O)c2cc(C)oc2C)cc1", "viability": "98.5%"}
{"smiles": "O=C(/C=C/c1ccc(Cl)cc1Cl)NCc1ccco1", "viability": "96.5%"}
{"smiles": "O=C(/C=C/c1ccccc1)c1ccccc1O", "viability": "83.3%"}
{"smiles": "CCCOc1ccc(C(=O)C(CCC(CNCC)C(=O)c2ccc(OCCC)cc2)CNCC)cc1", "note": "(configuration not stated)", "viability": "0.64% (active)"}
{"smiles": "NC1=NN(c2cccc(C(=O)O)c2)C(=O)C1", "viability": "104%"}
{"smiles": "Cc1cccc(NC(=O)c2sc(-c3ccccc3)nc2-c2ccc([N+](=O)[O-])cc2)c1", "viability": "73.5%"}
{"smiles": "COc1ccc(CC(=O)N/N=C(\\C)c2ccccn2)cc1", "viability": "4.88%"}
{"smiles": "CCc1ccc(NC(=O)c2ccc(Cn3cc([N+](=O)[O-])cn3)cc2)cc1", "viability": "99%"}
{"smiles": "c1ccc(-c2cc3c(NCC4COc5ccccc5O4)ncnc3s2)cc1", "note": "(configuration not stated)", "viability": "42.1%"}
{"smiles": "CCOc1cc(N2CCOCC2)c(OCC)cc1NC(=O)COC(=O)[C@H](Cc1c[nH]c2ccccc12)NC(C)=O", "viability": "93.5%"}
{"smiles": "COc1ccc(CC(=O)Nc2ccc(-c3nnc(-c4ccc(C)cc4)o3)cc2)cc1", "viability": "2.56% (active)"}
{"smiles": "O=C(CCCN1C(=O)/C(=C/c2ccco2)SC1=S)Nc1ccccc1", "viability": "24%"}
{"smiles": "CCn1c(/C=C/c2ccc([N+](=O)[O-])o2)nc2ccccc2c1=O", "viability": "2.45% (active)"}
{"smiles": "COc1ccccc1N1CCN(Cc2nnnn2CCc2ccccc2)CC1", "viability": "104%"}
{"smiles": "CCOC(=O)c1ccc(N/C(=N/S(=O)(=O)c2ccccc2)c2ccccc2)cc1", "viability": "102%"}
{"smiles": "COc1ccccc1NC(=O)CCCc1c[nH]c2ccccc12", "viability": "92.8%"}
{"smiles": "COC(=O)c1sc2ncccc2c1OCc1ccc(Cl)cc1Cl", "viability": "63.7%"}
{"smiles": "CCOC(=O)c1c(/N=C/c2cc(C)ccc2O)sc2c1CCC2", "viability": "91.9%"}
{"smiles": "Cn1c(C(=O)NCCN2CCc3ccccc3C2)cc2c(=O)[nH]c3ccccc3c21", "viability": "75.8%"}
{"smiles": "N#C/C(C(=O)N1CCOCC1)=C1/SC(Cc2ccc(F)cc2)C(=O)N1c1ccccc1", "note": "(configuration not stated)", "viability": "89.2%"}
{"smiles": "Cc1ccc(C(=O)N2CC(=O)Nc3ccccc32)o1", "viability": "100%"}
{"smiles": "COc1cccc(/C=N\\NC(=O)C2=NNC(=O)C2C)c1O", "note": "(configuration not stated)", "viability": "48.4%"}
{"smiles": "CC1CCN(c2ccc(C(=O)NCc3ccc4c(c3)OCO4)cc2[N+](=O)[O-])CC1", "viability": "85.2%"}
{"smiles": "Cc1ccc(CN2C(=O)N/C(=C/c3cc(C)n(-c4ccccn4)c3C)C2=O)cc1", "viability": "84.5%"}
{"smiles": "CC(C)Nc1nnc(SCC(=O)c2c[nH]c3ccccc23)s1", "viability": "87.3%"}
{"smiles": "COc1ccc(CCC(=O)OCC(=O)Nc2ccc(C)c(S(=O)(=O)N(C)C)c2)cc1", "viability": "96.3%"}
{"smiles": "Cc1ccccc1C(CC(=O)c1cccs1)C(C#N)C#N", "note": "(configuration not stated)", "viability": "3.71% (active)"}
{"smiles": "CCOc1ccc2nc(Cl)c(C3CC(c4ccccc4)=NN3C(=O)c3cccs3)cc2c1", "note": "(configuration not stated)", "viability": "1.17% (active)"}
{"smiles": "COc1ccc(Nc2cc(C)nc(-n3nc(C)cc3C)n2)cc1", "viability": "18.6%"}
{"smiles": "CN(Cc1ccccc1)Cc1ccccc1F", "viability": "101%"}
{"smiles": "CCc1ccc(-c2nn(-c3ccccc3)cc2CSC(=N)N)cc1", "viability": "1.62% (active)"}
{"smiles": "COC(=O)NNC(=O)C1CCC(C)CC1", "note": "(configuration not stated)", "viability": "97%"}
{"smiles": "COc1ccccc1N1N=C(c2cccs2)CC1c1ccccc1", "note": "(configuration not stated)", "viability": "65%"}
{"smiles": "O=C1CCCCC(=O)c2ccccc2N1", "viability": "97.7%"}
{"smiles": "CC(C)(C)c1ccc(C(=O)CSc2ncn[nH]2)cc1", "viability": "94.8%"}
{"smiles": "COc1cccc(CNCCc2c[nH]c3ccccc23)c1OCc1ccccc1F", "viability": "1.43% (active)"}
{"smiles": "CSc1nc2ccccc2cc1/C=C(\\C#N)c1ccc(Cl)cc1Cl", "viability": "3.51% (active)"}
{"smiles": "Cc1ccc(C)c(NC(=S)NCC(c2cccnc2)N2CCOCC2)c1", "note": "(configuration not stated)", "viability": "92.3%"}
{"smiles": "Cc1nn(C)c(C(=O)NNC(=S)NC2CCCCC2)c1Cl", "viability": "95.4%"}
{"smiles": "CCc1nnc(NC(=O)[C@@H](NC(=O)c2cccc(C)c2)C(C)C)s1", "viability": "80.8%"}
{"smiles": "Cc1coc2c(O)cc3c(c12)OC1(N2CCCCC2)C(=O)NCCCC31", "note": "(configuration not stated)", "viability": "2.96% (active)"}
{"smiles": "CCn1nc(C)c(/C=N/NC(=O)Cc2ccc(Cl)cc2)c1C", "viability": "91.7%"}
{"smiles": "O=C(Nn1c(-c2ccc(Cl)cc2)nc2ccccc2c1=O)c1cccnc1Cl", "viability": "102%"}
{"smiles": "CC(Sc1nnc2c(n1)C1CCC2(C)C1(C)C)C(=O)Nc1ccccc1", "note": "(configuration not stated)", "viability": "87.5%"}
{"smiles": "N#C/C(=C(/O)COC(=O)COc1ccc(Cl)cc1)c1nc2ccccc2[nH]1", "viability": "5.27%"}
{"smiles": "O=C(/C(=C/c1cccc(Cl)c1)c1nc2ccccc2[nH]1)c1ccccc1", "viability": "1.59% (active)"}
{"smiles": "Cc1noc(COc2ccccc2OCC(O)CNC(C)(C)C)n1", "note": "(configuration not stated)", "viability": "98.8%"}
{"smiles": "CCCCCCc1cc2cc(-c3nnc(-c4ccccc4)o3)c(=O)oc2cc1O", "viability": "1.84% (active)"}
{"smiles": "CSc1nc(C)cc(SC(C(C)=O)C(=O)Nc2ccccc2)n1", "note": "(configuration not stated)", "viability": "88.1%"}
{"smiles": "Cc1c(C2=CCN(S(=O)(=O)c3ccc(Cl)cc3)CC2)c2ccccc2n1C", "viability": "74%"}
{"smiles": "Cc1[nH]c(=O)c(C(=O)/C=C/c2ccccc2)c2c1CCCC2", "viability": "1.81% (active)"}
{"smiles": "c1ccc2c(c1)C(=NC1CCCCC1)NC2=NC1CCCCC1", "viability": "1.88% (active)"}
{"smiles": "Oc1c(CN2CCN(c3ccc(F)cc3)CC2)cc(Cl)c2cccnc12", "viability": "4.32%"}
{"smiles": "O=C1CCCC2=C1C(c1ccccc1)n1c(s/c(=C/c3cccc(F)c3)c1=O)=N2", "note": "(configuration not stated)", "viability": "80.9%"}
{"smiles": "Cc1cc(Br)ccc1NC(=O)C1CCCO1", "note": "(configuration not stated)", "viability": "97.1%"}
{"smiles": "COCCNc1nc(N)c([N+](=O)[O-])c(NCCO)n1", "viability": "100%"}
{"smiles": "CN1CCN(CC(=O)Nc2sc3c(c2C#N)CCC(C(C)(C)C)C3)CC1", "note": "(configuration not stated)", "viability": "3.39% (active)"}
{"smiles": "COc1ccccc1C(=O)Nc1ccc(OCc2nnc3c4ccccc4c(C)nn23)cc1", "viability": "101%"}
{"smiles": "COc1cc(NC(=O)Nc2ccc(C)cc2)cc([N+](=O)[O-])c1", "viability": "79.8%"}
{"smiles": "CCCCOc1ccc(C(=O)NN2CCN(C)CC2)cc1", "viability": "102%"}
{"smiles": "OCCCN1c2ccccc2Nc2nnc(-c3ccccc3)cc21", "viability": "53.1%"}
{"smiles": "O=C(Cc1ccccc1)NNS(=O)(=O)c1ccc([N+](=O)[O-])cc1", "viability": "101%"}
{"smiles": "CCCCCC(=O)NC(=S)NNC(=O)c1ccc([N+](=O)[O-])cc1", "viability": "37.4%"}
{"smiles": "CC(C)CC[n+]1ccn(C2=C([O-])c3ccccc3C(=O)/C2=N\\S(=O)(=O)c2ccccc2)c1", "viability": "3.35% (active)"}
{"smiles": "COc1ccc(C(=O)CSc2nnc(NC(=O)C3CC(=O)N(c4cccc(OC)c4)C3)s2)cc1", "note": "(configuration not stated)", "viability": "94.8%"}
{"smiles": "COc1ccc(NC(=O)/C(Cl)=C(/Cl)S(=O)Cc2ccc(C)cc2)cn1", "note": "(configuration not stated)", "viability": "0.92% (active)"}
{"smiles": "CC(CC(=O)Nc1cc(C(F)(F)F)ccc1Cl)c1ccccc1", "note": "(configuration not stated)", "viability": "51.3%"}
{"smiles": "Cc1nn(Cc2ccccc2)c(C)c1C(=O)NCCN1C(=O)S/C(=C\\c2ccc(F)cc2)C1=O", "viability": "97.4%"}
{"smiles": "O=C(Nc1ccc2c(c1)OCO2)c1ccc(N2C(=O)c3ccccc3C2=O)cc1", "viability": "93.1%"}
{"smiles": "CC(C)Nc1nnc(SCC(=O)/C=C2\\N(C)c3ccccc3C2(C)C)s1", "viability": "79%"}
